A selection: hits, their analogues and other compounds. The true share with any hit is near 0.82%.
Y pestis TopoI – blocks Yersinia pestis topoisomerase I activity; AID 504884; activity, % at 10 µM; 360,000 tested, 0.064% active; Y. pestis Topo-I cleavage product accumulation, plate reader; in the data active means activity above about 50%, passing the limit was not always enough
UGM FP inh – inhibitors of M. tuberculosis UDP-galactopyranose mutase; P9WIQ1; purified UGM, fluorescence polarization probe displacement; inhibition, % at 10 µM; 320,000 tested, 0.06% active; AID 504406; in the data active means inhibition above about 10%, passing the limit was not always enough
RecA splice inh – blocks M. tuberculosis RecA intein splicing; P9WHJ3; cell-free RecA intein splicing, fluorescence; inhibition, % (concentration not given with the values); 290,000 tested, 0.75% active; AID 2221; in the data active means inhibition above about 30%
BioA inh – blocks M. tuberculosis BioA enzyme activity; 360,000 tested, 0.096% active; purified M. tuberculosis BioA enzyme, plate reader; inhibition, % at 9.99 µM; in the data active means inhibition above about 40%
FadD28 binding – M. tuberculosis FadD28 bisubstrate binding inhibition | inhibition, % at 12.5 µM | AID 588549 | FadD28 bisubstrate probe binding, fluorescence polarization | 360,000 tested, 0.22% active; in the data active means inhibition above about 8.5%, passing the limit was not always enough
Rv3671c protease – inhibits the M. tuberculosis serine protease Rv3671c; P9WHR9; inhibition, % at 5.96 µM; 320,000 tested, 0.048% active; in the data active means inhibition above about 38%;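 further: extracellular domain of Rv3671c used as enzyme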
GFP chromophore – counter-screen: blocks GFP chromophore formation. 2,100 tested, 83% active. shares compounds with RecA splice inh. EC50, µM. cell-free GFP chromophore formation, fluorescence; call rule not given here
Each line names hits and unclear results; the compound was inactive in the other large screens (follow-up assays come after a bar, where shown).

COCCNC(=O)[C@H]1[C@H](CO)[C@H]2Cn3c(ccc(C4=CCCCC4)c3=O)[C@@H]1N2C(=O)C1CC1	none (no result: Y pestis TopoI, UGM FP inh, RecA splice inh, FadD28 binding, Rv3671c protease)
CCOc1cc(/C=C2\C(=O)N(CCC#N)N=C2C)ccc1OCC(N)=O	RecA splice inh 88.3 (no result: BioA inh) | GFP chromophore 9.29
Cc1ccc2c(c1)c1nnc(SCC(=O)Nc3cccc(Cl)c3C)nc1n2CC(=O)O	none (no result: RecA splice inh, BioA inh)
Cc1ccc(N2C(=O)C(Cl)=C(N3CCOCC3)C2=O)c(C)c1	RecA splice inh 60.0 | GFP chromophore 10.7
CCC(=O)N[C@H]1CC[C@@H](CC(=O)NCc2ccc(OC)cc2)O[C@H]1CO	none (no result: Y pestis TopoI, UGM FP inh, RecA splice inh, FadD28 binding, Rv3671c protease)
CCCN1[C@@H]2Cn3c(ccc(-c4ccccc4OC)c3=O)[C@H]1[C@@H](C(=O)NCc1ccccn1)[C@@H]2CO	none (no result: Y pestis TopoI, UGM FP inh, RecA splice inh, FadD28 binding, Rv3671c protease)
N=C1CCC(=N)c2c1c(O)c1ccccc1c2O	RecA splice inh 90.7, FadD28 binding 14.0 (no result: BioA inh) | GFP chromophore 27.6
COc1cc2nc(Nc3ccc(C)c(C)c3)nc(N)c2cc1OC	none (no result: BioA inh)
N#Cc1ncc(Cc2ccccc2)nc1C#N	RecA splice inh 81.7 | GFP chromophore 5.05
CC(C)C#Cc1cnc2c(c1)C(=O)N([C@H](C)CO)C[C@@H](C)[C@@H](CN(C)C(=O)c1cccnc1)O2	none (no result: Y pestis TopoI, UGM FP inh, RecA splice inh, FadD28 binding, Rv3671c protease)
C[C@H]1CN([C@@H](C)CO)C(=O)c2cc(NC(=O)C3CC3)ccc2O[C@H]1CN(C)C(=O)Nc1cccc2ccccc12	none (no result: Y pestis TopoI, UGM FP inh, RecA splice inh, FadD28 binding, Rv3671c protease)
O=C(c1ccc(F)cc1)N1C[C@@H]2[C@H](c3ccccc31)[C@H](CO)N2C(=O)c1ccccc1	none (no result: Y pestis TopoI, UGM FP inh, RecA splice inh, FadD28 binding, Rv3671c protease)
CCCN1[C@@H]2c3ccc(-c4ccccc4)c(=O)n3C[C@H]1[C@H](CO)[C@H]2C(=O)NCCCN1CCOCC1	none (no result: Y pestis TopoI, UGM FP inh, RecA splice inh, FadD28 binding, Rv3671c protease)
O=C(NCC[C@@H]1CC[C@H](NS(=O)(=O)c2cccc(F)c2)[C@@H](CO)O1)Nc1cc(F)ccc1F	none (no result: Y pestis TopoI, UGM FP inh, RecA splice inh, FadD28 binding, Rv3671c protease)
CCCCNC1=CC(=O)C(=O)c2ccccc21	RecA splice inh 97.2 (no result: BioA inh) | GFP chromophore 0.981
COc1cc(/C=C2\C(=O)N(CCC#N)N=C2C)ccc1OCC(=O)Nc1ccccc1	RecA splice inh 78.9 | GFP chromophore 5.61
C[C@@H]1CN([C@H](C)CO)C(=O)c2cc(NC(=O)C3CC3)ccc2O[C@H]1CN(C)C(=O)Nc1ccc(F)cc1	none (no result: Y pestis TopoI, UGM FP inh, RecA splice inh, FadD28 binding, Rv3671c protease)
CS(=O)(=O)c1ccc(C(=O)OCc2nnc(-c3ccccc3)o2)cc1[N+](=O)[O-]	RecA splice inh 73.5 (no result: UGM FP inh, BioA inh, Rv3671c protease) | GFP chromophore 13.6
CC1=NNC(=O)C1C(c1ccccc1)C(C#N)C#N (centres undefined)	RecA splice inh 80.4 | GFP chromophore 16
O=C1C(Cl)=C(N2CCOCC2)C(=O)N1c1ccc(Br)cc1	RecA splice inh 52.7 | GFP chromophore 2.46
COc1ccc(-c2[nH]nc3c2C(c2ccccc2OC(=O)N2CCOCC2)C(C#N)=C(N)O3)cc1 (centres undefined)	RecA splice inh 70.7 | GFP chromophore 21.1
CCc1ccccc1N1C(=O)C(Cl)=C(N2CCOCC2)C1=O	RecA splice inh 67.4 | GFP chromophore 9.91
CC(=O)c1c(C)nc(-c2ccc(Cl)cc2)nc1N=CN(C)C	none (no result: BioA inh) | GFP chromophore inactive
N#C/C(=C\c1ccc2c(c1)OCCO2)C(=O)Nc1ccc(C(=O)O)cc1	none
O=C1C(Cl)=C(N2CCOCC2)C(=O)N1c1ccccc1F	none (no result: RecA splice inh) | GFP chromophore 7.2
COc1ccc(S(=O)(=O)N(C)C[C@H]2OCCCC[C@H](C)Oc3ccc(NS(=O)(=O)c4cccs4)cc3C(=O)N([C@@H](C)CO)C[C@H]2C)cc1	none (no result: Y pestis TopoI, UGM FP inh, RecA splice inh, FadD28 binding, Rv3671c protease)
Cc1nn(-c2ccccc2)c2c1C1(C(=O)N3c4c(cccc41)C(C)CC3(C)C)C(C#N)=C(N)O2 (centres undefined)	RecA splice inh 49.2 | GFP chromophore 9.67
O=C(C[C@H]1C[C@H]2c3cc(NC(=O)Nc4ccccc4)ccc3O[C@H]2[C@H](CO)O1)NCC1CC1	none (no result: Y pestis TopoI, UGM FP inh, RecA splice inh, FadD28 binding, Rv3671c protease)
Cn1c(SCC(=O)NCC2CCCO2)ncc(C(=O)Nc2ccccc2)c1=O (centres undefined)	RecA splice inh 45.5 | GFP chromophore inactive
CC(=O)N[C@H]1CC[C@H](CC(=O)NCc2ccc(Cl)cc2)O[C@H]1CO	none (no result: Y pestis TopoI, UGM FP inh, RecA splice inh, FadD28 binding, Rv3671c protease)
COc1ccccc1C(=O)N1C[C@H]2[C@@H](c3ccccc31)[C@@H](CO)N2C(=O)Nc1ccccc1	none (no result: Y pestis TopoI, UGM FP inh, RecA splice inh, FadD28 binding, Rv3671c protease)
COc1ccc(OCc2cc(C(=O)NCCCc3ccccc3)no2)c(Cl)c1	none
C[C@@H]1CN([C@@H](C)CO)C(=O)Cc2cc(NS(=O)(=O)c3cn(C)cn3)ccc2O[C@H]1CN(C)Cc1ccccc1	none (no result: Y pestis TopoI, UGM FP inh, RecA splice inh, FadD28 binding, Rv3671c protease)
CC1=C(C)/C(=N\OC(=O)/C=C/c2ccccc2)C=CC1=O	RecA splice inh 37.6 | GFP chromophore inactive
COc1ccc(C2C(C#N)=C(N)Oc3n[nH]c(C)c32)cc1CSc1ccccn1 (centres undefined)	RecA splice inh 80.5 | GFP chromophore 17.2

Assay outcomes (PubChem)
